Bioassay records from PubChem.
In the library only some 2.2% were active in any assay of this set; here they are far more common.
iPSC survival up: enhancers of single-cell hiPSC survival, primary screen, ATPlite luminescence; 100% = ROCK inhibitor wells, 0% = DMSO; 360,000 compounds, 0.044% hits; AID 602274, 2012; survival enhancement, % at 20 µM; in the data active = survival enhancement above about 18%;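 also: cells exposed to compounds for 16 hours before the ATP read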
PPC-1+TRAIL kill: compounds killing PPC-1 cancer cells with TRAIL present, primary screen, TRAIL potentiator project, ATPLite luminescence, uHTS; PPC-1 cells + TRAIL, ATPLite viability luminescence; 220,000 compounds, 0.41% hits; cell killing (% activity), % at 4 µM or 5 µM;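 active = cell killing above 50% in the first pass at 4 µM, then a duplicate retest at 5 µM averaging 50% or more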;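 also: plate controls were cells with TRAIL plus DMSO for no effect and medium-only wells lacking cells for full effect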
KKLEB cytotox: cytotoxicity in KKLEB CF airway cells, primary screen, cytotoxicity control for CF NF-kB inhibitor project, cell-based, uHTS, fluorescence assay plates | KKLEB CF airway cells viability, ATPlite luminescence, overnight; stronger effect = lower value; cells stimulated with P. aeruginosa culture filtrate | activity change (cytotoxicity), % at 5 µM | 360,000 compounds, 0.36% hits | AID 602141, 2011;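 active = corrected activity change at or below -50% at 5 µM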
CF NFkB block: inhibitors of PAF-induced NF-kB signaling, primary screen, cell-based, GFP fluorescence, uHTS. KKLEB NF-kB-GFP reporter, GFP fluorescence overnight. inhibition, % at 5 µM. 360,000 compounds, 0.86% hits. AID 588850, 2011;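 active = at least 50% inhibition at 5 µM, scaled per plate between neutral and stimulator controls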;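 also: PAF is a Pseudomonas aeruginosa culture filtrate used as stimulus; plate controls were PAF-stimulated DMSO wells for no effect and unstimulated DMSO wells for full effect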
HIF-2a inh: HIF-2a reporter inhibitors, primary screen, luminescence, 786-0 RCC cells. 786-0 RCC cells HIF-2a reporter, luciferase luminescence, overnight. inhibition, % at 18.8 µM. 360,000 compounds, 0.72% hits. AID 624352, 2012;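 active = inhibition of the luminescence signal of 40% or more relative to plate controls, in a single-dose primary screen at 18.75 µM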
TRAIL sens C8: viability loss with TRAIL in NB7+C8 cells, primary screen, TRAIL sensitizer project, cell-based, ATPlite luminescence; inhibition (viability loss, TRAIL sensitization), % at 10 µM; 360,000 compounds, 1% hits; AID 624354, 2012;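 active = compounds causing at least 50% loss of cell viability in the single-dose screen, relative to plate controls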
PPC1 cytotox: cytotoxicity in PPC-1 cells, confirmation, cytotoxicity control for TRAIL apoptosis potentiator project, cell-based, ATP content luminescence; shares compounds with PPC-1+TRAIL kill; 1,200 compounds, 50% hits; AID 1447, 2008; cytotoxicity, % at 5 µM; PPC-1 viability, ATPlite luminescence, overnight;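 active = reconfirmed compounds whose average cytotoxicity reaches 50% or more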;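 also: 0% = DMSO-treated cells and 100% = wells holding medium but no cells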
Starred values were filed as active, the others as inactive; x = not tested or not shown.

SMILES	iPSC survival up	PPC-1+TRAIL kill	KKLEB cytotox	CF NFkB block	HIF-2a inh	TRAIL sens C8	PPC1 cytotox
c1ccc(-c2noc(CC3CCCCC3)n2)nc1	-1	0	-9	27	-200	21	x
Cc1ccc(C(=O)N/N=C\c2ccc(OC(=O)c3cccc(F)c3)cc2)cn1	-1	x	4	-1	-3	12	x
Cc1cc(O)c(C(=O)/C=C/c2ccccc2)c(=O)o1	0	x	2	-3	-32	5	x
COc1cc([N+](=O)[O-])ccc1N/C=C/C(=O)c1cccs1	-2	89*	-58*	-50	-211	89*	90*
CCCn1c(=N)n(CC(=O)c2ccc([N+](=O)[O-])cc2)c2ccccc21	-1	1	-3	-21	-65	1	x
CCc1ccc(Nc2nnc(SCC(=O)Nc3sccc3C(N)=O)s2)cc1	-2	24	-2	-4	-139	45	x
CC(=O)N1CCN(C(=O)COc2ccccc2C(=O)Nc2ccccc2)CC1	0	5	9	-24	10	0	8
Cn1c(C(=O)Nc2ccc3c(c2)OCCO3)cc2sccc21	-5	42	2	-27	-241	56*	40
O=C(/C=C/c1ccccc1Cl)c1cccnc1	-5	-3	7	-2	17	10	x
COC(=O)c1ccc2nc(NC(=O)C(C)(C)C)sc2c1	-2	85*	-50*	3	39	90*	86*
CC(=O)Nc1ccc(NC(=O)COc2ccc3c(c2)CCC3)cc1	3	22	1	13	-4	-3	x
O=C(Nc1nc2cc3c(cc2s1)OCO3)c1cccc(N2C(=O)CCC2=O)c1	-1	49	7	-8	-120	56*	58*
COc1cccc(C(=O)Cn2c(=N)n(C)c3ccccc32)c1	-5	54*	-15	-13	-53	59*	50
CC1(C)Oc2cc3oc(=O)ccc3c3c2C2C1CCC(C)(O3)C2O (configuration not stated)	0	x	-12	-7	16	5	x
COc1ccc(-c2nc3ncccn3c2Nc2ccc3c(c2)OCCO3)cc1	-2	15	6	-6	-129	-19	10
O=C(Nc1nc2ccccc2[nH]1)c1ccc(F)cc1	-5	73*	-19	-2	-87	83*	72*
O=C(c1ccc(Cl)cc1)C1CCN(Cc2ccccc2)CC1	1	x	-9	9	2	-4	x
c1ccc(-c2nc3cc4ccccc4cc3[nH]2)nc1	-4	89*	-46	-26	-8	86*	90*
COc1ccc(N2CC(C(=O)OCC(=O)Nc3cccc(C)c3)CC2=O)cc1 (configuration not stated)	0	x	11	-3	3	8	x
CCCNC(=O)c1ccc(N2CCC3(CC2)CC(c2cccc(Br)c2)=NO3)c(NC(=O)c2cccc(C)c2)c1	-1	x	-8	17	-8	2	x
CCCCN1C=CC(=C2C(=O)c3ccccc3C2=O)C=C1	-3	96*	-72*	4	89*	95*	96*
CCOC(=O)C1(C)C(=O)CC2c3nc4ccccc4cc3CN2C1=O (configuration not stated)	1	x	-4	17	8	-10	x
COC(=O)c1ccc(-n2c(C)cc(C(=O)CSc3ccc(NC(C)=O)cc3)c2C)cc1	1	-5	11	-19	5	12	x
N#CCN=C(c1ccccc1)c1ccccc1	2	x	6	-2	6	2	x
COc1ccc(CSc2nc3ccccc3[nH]2)cc1	-5	58*	-4	1	-159	69*	55*
SMILES	iPSC survival up	PPC-1+TRAIL kill	KKLEB cytotox	CF NFkB block	HIF-2a inh	TRAIL sens C8	PPC1 cytotox
CCOC(=O)C1=CCN(S(=O)(=O)c2ccccc2F)C1c1ccc(Cl)cc1 (configuration not stated)	-1	x	-4	-5	11	6	x
O=C(/C=C/c1c(F)cccc1Cl)Nc1ncccn1	0	21	-5	0	-159	27	x
O=C(c1cc(-c2ccc(Br)cc2)n[nH]1)N1CCN(C(=O)c2ccccc2Br)CC1	0	x	1	-25	-6	16	x
CCOc1ccccc1N1CCN(C(=O)c2ccc(OCC(=O)N3CCOCC3)c(OC)c2)CC1	0	x	8	-6	10	-7	x
CCCCCNC(=O)C(c1cc2ccccc2o1)n1c(=O)c(-c2cc3ccccc3[nH]2)nc2ccccc21 (configuration not stated)	x	x	x	x	-48	-6	x
O=C(Nc1nc(-c2ccccn2)cs1)C12CC3CC(CC(O)(C3)C1)C2	-2	45	3	-25	-166	60*	40
CN(C)S(=O)(=O)c1ccc(-c2ccccc2)cc1	-2	-21	9	8	-107	-2	-19
CC(C)(C)N(Cc1ccccc1)C(=O)COC(=O)c1ccc([N+](=O)[O-])o1	-2	x	10	2	-1	6	x
O=C(CN1CCC(NC(=O)Nc2ccccc2)CC1)Nc1ccc([N+](=O)[O-])cc1	0	x	-2	-14	0	17	x
CC(C)CCNC(=O)c1onc(CSc2ccc(Cl)cc2)c1C(=O)NCCC(C)C	4	8	9	-17	15	11	x
c1ccc2sc(NN=C3CCCCCC3)nc2c1	-2	61*	-30	-4	-39	66*	64*
N#Cc1ccc(CSc2nnc(-c3ccccn3)n2-c2ccccc2)cc1	-2	5	-3	-1	23	-3	x
Oc1ccccc1N=Nc1ccccc1O	-5	43	0	1	-135	34	41
O=C1OC(c2cccs2)Sc2ccccc21 (configuration not stated)	-1	x	-4	-29	5	8	x
O=C(Nc1nc2c(s1)CCCC2)c1cccnc1	-2	19	-9	-14	-280	9	x
Cc1cc(C(=O)CN2C(=O)c3ccccc3S2(=O)=O)c(C)n1-c1ccccc1	-2	26	-9	8	86*	63*	23
COc1ccccc1NC(=O)C(C)OC(=O)CCCc1c[nH]c2ccccc12 (configuration not stated)	0	x	-1	21	1	-2	x
CCOC(=O)c1c(S(=O)(=O)NCCCc2ccco2)c(C)n(C)c1C	0	x	-14	19	5	-24	x
NC(=O)c1ccc(Nc2nc(C(N)COCc3ccccc3)cs2)cc1 (configuration not stated)	-2	x	-4	21	-1	6	x
O=c1c2ccccc2sn1-c1ccccc1	-3	30	-13	1	-69	-11	x
